Inconclusive results are not listed. The source made the active and inactive calls. Rule for the calls: active = hit-call score of the fitted dose curve at least 0.9, where 1 is the maximum; inconclusive = response in the unintended direction; inactive = score below 0.9.
These compounds were tested against Estrogen receptor (Homo sapiens) (UniProt P03372) (assay: ERF_TW_NR_COA_hESR1: Eurofins (ERF) Nuclear Receptor (NR) Functional Coactivator Assay for human Estrogen Receptor alpha (ERa) Agonism).
Chain of Estrogen receptor (Homo sapiens) (P03372 whole entry, looked up): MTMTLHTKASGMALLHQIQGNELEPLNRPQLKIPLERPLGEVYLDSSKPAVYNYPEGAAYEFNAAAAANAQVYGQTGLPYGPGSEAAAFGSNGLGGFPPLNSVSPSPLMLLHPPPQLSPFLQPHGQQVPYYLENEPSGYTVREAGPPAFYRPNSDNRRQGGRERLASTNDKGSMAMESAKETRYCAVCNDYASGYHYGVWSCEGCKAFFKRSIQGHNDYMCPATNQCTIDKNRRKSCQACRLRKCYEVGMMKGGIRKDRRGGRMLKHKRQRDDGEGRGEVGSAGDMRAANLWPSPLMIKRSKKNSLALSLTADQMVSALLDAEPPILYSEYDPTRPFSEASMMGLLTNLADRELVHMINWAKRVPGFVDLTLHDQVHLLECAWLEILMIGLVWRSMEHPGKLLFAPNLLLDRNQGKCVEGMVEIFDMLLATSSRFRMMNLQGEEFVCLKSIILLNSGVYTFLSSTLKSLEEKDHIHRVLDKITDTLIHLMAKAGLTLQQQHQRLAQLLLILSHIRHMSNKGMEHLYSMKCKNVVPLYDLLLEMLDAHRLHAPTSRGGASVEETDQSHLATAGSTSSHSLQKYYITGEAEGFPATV
Experimental: ERF_TW_NR_COA_hESR1 is a biochemical, single-readout assay that uses extracted gene-proteins in a cell-free assay. Measurements were taken 0.16 hours after chemical dosing in a 96-well plate. See ERalpha Human Estrogen NHR Functional Agonist Coactivator Assay, Panlabs.ERF_TW_NR_COA_hESR1 is an assay component calculated from the ERF_TW_NR_COA_hESR1 assay. It is designed to measure FRET using a type of binding reporter as detected by fluorescence intensity of estriol with fluorimetry technology.Data from the assay component ERF_TW_NR_COA_hESR1 was analyzed at the assay endpoint, ERF_TW_NR_COA_hESR1, in the positive analysis fitting direction relative to DMSO as the negative control and baseline of activity. Using a type of binding reporter, gain-of-signal activity can be used to understand changes in binding as they relate to gene ESR1. To generalize the intended target to other relatable targets, this assay endpoint is annotated to the nuclear receptor intended target family, where the subfamily is steroid.
Test compound and/or vehicle is incubated with the 7 nM estrogen receptor alpha (ERalpha)-LBD and coactivator peptide for 10 minutes at RT. Determination of the amount of complex formed is read spectrofluorimetrically at 520 nm/490 nm. Test compound-induced increase fluorescence by 50 percent or more (>/=50%) relative to the 1 uM Estriol response indicates possible ERalpha receptor agonist activity.
In the case of NS(=O)(=O)C(F)(F)C(F)(F)C(F)(F)C(F)(F)C(F)(F)C(F)(F)C(F)(F)C(F)(F)F, the outcome is reported as “inactive”.
With OCC(F)(F)OC(F)(F)C(F)(F)OC(F)(F)C(F)(F)OC(F)(F)F the outcome was “inactive”.
OCC(F)(F)OC(F)(F)C(F)(F)OC(F)(F)C(F)(F)OC(F)(F)CO was tested, and the AC50 was 3.43 µM (active).

From PubChem BioAssay AID2284377 (EPA ToxCast)
